The supplement of paper PMC8728848
The entries come from a sample that favours the strongest signals as a whole.

Key:
Assay in all cases: glycan array binding signal (z-score within array); higher = stronger binding
Conditions in all cases: glycan notation: IUPAC condensed, linker removed
[1] = biological target: Fuc(a1-2)Gal(b1-4)GlcNAc(b1-2)Man(a1-3)[Fuc(a1-2)Gal(b1-4)GlcNAc(b1-2)Man(a1-6)]Man(b1-4)GlcNAc(b1-4)GlcNAc
Summary of the method: (§1)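 Glycan array data came from 3228 arrays in the Consortium for Functional Glycomics database, and only arrays with an available protein sequence were kept. Glycan names were put into IUPAC-condensed notation, and columns mapping to the same glycan were averaged. The binding signal is a within-array Z-score, averaged across arrays of one protein sequence run at different concentrations or buffers and across linkers. A negative Z-score can be read as non-binding.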

[2] = biological target: Fuc(a1-2)Gal(b1-4)GlcNAc(b1-2)[Fuc(a1-2)Gal(b1-4)GlcNAc(b1-4)]Man(a1-3)[Fuc(a1-2)Gal(b1-4)GlcNAc(b1-2)Man(a1-6)]Man(b1-4)GlcNAc(b1-4)GlcNAc
Summary of the method: as §1

[3] = biological target: Fuc(a1-2)Gal(b1-4)GlcNAc(b1-3)Gal(b1-4)GlcNAc
Summary of the method: as §1

Fuc(a1-2)[Gal(a1-3)]Gal = biological target: Fuc(a1-2)[Gal(a1-3)]Gal
Summary of the method: as §1

[4] = biological target: Fuc(a1-2)[Gal(a1-3)]Gal(b1-3)GalNAc(b1-3)Gal(a1-4)Gal(b1-4)Glc
Summary of the method: as §1

[5] = biological target: Fuc(a1-3)[Gal(b1-4)]GlcNAc
Summary of the method: as §1

Gal(a1-3)Gal = biological target: Gal(a1-3)Gal
Summary of the method: as §1

[6] = biological target: Gal(a1-4)Gal(b1-4)GlcNAc(b1-2)Man(a1-3)[Gal(a1-4)Gal(b1-4)GlcNAc(b1-2)Man(a1-6)]Man(b1-4)GlcNAc(b1-4)GlcNAc
Summary of the method: as §1

[7] = biological target: Gal(b1-3)GlcNAc(b1-2)Man(a1-3)[Gal(b1-3)GlcNAc(b1-2)Man(a1-6)]Man(b1-4)GlcNAc(b1-4)GlcNAc
Summary of the method: as §1

[8] = biological target: Gal(b1-3)GlcNAc(b1-3)Gal(b1-3)GlcNAc
Summary of the method: as §1

[9] = biological target: Gal(b1-3)GlcNAc(b1-3)Gal(b1-4)GlcNAc(b1-2)Man(a1-3)[Gal(b1-3)GlcNAc(b1-3)Gal(b1-4)GlcNAc(b1-2)Man(a1-6)]Man(b1-4)GlcNAc(b1-4)GlcNAc
Summary of the method: as §1

[10] = biological target: Gal(b1-3)[Fuc(a1-4)]GlcNAc
Summary of the method: as §1

[11] = biological target: Gal(b1-4)GlcNAc(b1-2)Man(a1-3)Man(b1-4)GlcNAc(b1-4)GlcNAc
Summary of the method: as §1

[12] = biological target: Gal(b1-4)GlcNAc(b1-2)Man(a1-3)[Gal(b1-4)GlcNAc(b1-2)Man(a1-6)]Man(b1-4)GlcNAc(b1-4)GlcNAc
Summary of the method: as §1

[13] = biological target: Gal(b1-4)GlcNAc(b1-2)Man(a1-3)[Gal(b1-4)GlcNAc(b1-2)Man(a1-6)]Man(b1-4)GlcNAc(b1-4)[Fuc(a1-6)]GlcNAc
Summary of the method: as §1

[14] = biological target: Gal(b1-4)GlcNAc(b1-2)Man(a1-3)[Gal(b1-4)GlcNAc(b1-2)Man(a1-6)][GlcNAc(b1-4)]Man(b1-4)GlcNAc(b1-4)[Fuc(a1-6)]GlcNAc
Summary of the method: as §1

[15] = biological target: Gal(b1-4)GlcNAc(b1-2)Man(a1-3)[GlcNAc(b1-2)Man(a1-6)]Man(b1-4)GlcNAc(b1-4)GlcNAc
Summary of the method: as §1

[16] = biological target: Gal(b1-4)GlcNAc(b1-2)Man(a1-3)[Man(a1-6)]Man(b1-4)GlcNAc(b1-4)GlcNAc
Summary of the method: as §1

[17] = biological target: Gal(b1-4)GlcNAc(b1-2)[Gal(b1-4)GlcNAc(b1-4)]Man(a1-3)[GlcNAc(b1-4)][Gal(b1-4)GlcNAc(b1-2)[Gal(b1-4)GlcNAc(b1-6)]Man(a1-6)]Man(b1-4)GlcNAc(b1-4)GlcNAc
Summary of the method: as §1

[18] = biological target: Gal(b1-4)GlcNAc(b1-2)[Gal(b1-4)GlcNAc(b1-6)]Man(a1-6)[Gal(b1-4)GlcNAc(b1-2)Man(a1-3)]Man(b1-4)GlcNAc(b1-4)GlcNAc
Summary of the method: as §1

[19] = biological target: Gal(b1-4)GlcNAc(b1-2)[Gal(b1-4)GlcNAc(b1-6)]Man(a1-6)[Gal(b1-4)GlcNAc(b1-2)Man(a1-3)]Man(b1-4)GlcNAc(b1-4)[Fuc(a1-6)]GlcNAc
Summary of the method: as §1

[20] = biological target: Gal(b1-4)GlcNAc(b1-3)Gal(b1-4)GlcNAc(b1-3)Gal(b1-4)GlcNAc
Summary of the method: as §1

Gal6S(b1-4)GlcNAc6S = biological target: Gal6S(b1-4)GlcNAc6S
Summary of the method: as §1

GalNAc(a1-3)GalNAc = biological target: GalNAc(a1-3)GalNAc
Summary of the method: as §1

[21] = biological target: GalNAc(a1-3)GalNAc(b1-3)Gal(a1-4)Gal(b1-4)GlcNAc
Summary of the method: as §1

GalNAc(b1-6)GalNAc = biological target: GalNAc(b1-6)GalNAc
Summary of the method: as §1

GlcA(b1-3)GlcNAc = biological target: GlcA(b1-3)GlcNAc
Summary of the method: as §1

[22] = biological target: GlcA3S(b1-3)Gal(b1-4)GlcNAc(b1-2)Man
Summary of the method: as §1

GlcNAc(b1-3)Gal(b1-4)Glc = biological target: GlcNAc(b1-3)Gal(b1-4)Glc
Summary of the method: as §1

[23] = biological target: GlcNAc(b1-3)Gal(b1-4)GlcNAc(b1-3)GalNAc
Summary of the method: as §1

[24] = biological target: GlcNAc(b1-4)GlcNAc(b1-4)GlcNAc
Summary of the method: as §1

[25] = biological target: Man(a1-3)[Man(a1-6)]Man(a1-6)[Man(a1-2)Man(a1-3)]Man(b1-4)GlcNAc(b1-4)GlcNAc
Summary of the method: as §1

[26] = biological target: Man(a1-3)[Man(a1-6)]Man(a1-6)[Man(a1-3)]Man
Summary of the method: as §1

[27] = biological target: Man(a1-3)[Man(a1-6)]Man(a1-6)[Man(a1-3)]Man(b1-4)GlcNAc(b1-4)GlcNAc
Summary of the method: as §1

[28] = biological target: Man(a1-3)[Man(a1-6)]Man(b1-4)GlcNAc(b1-4)[Fuc(a1-6)]GlcNAc
Summary of the method: as §1

[29] = biological target: Neu5Ac(a2-3)Gal(b1-3)GlcNAc(b1-2)Man(a1-3)[Neu5Ac(a2-3)Gal(b1-3)GlcNAc(b1-2)Man(a1-6)]Man(b1-4)GlcNAc(b1-4)GlcNAc
Summary of the method: as §1

[30] = biological target: Neu5Ac(a2-3)Gal(b1-3)GlcNAc(b1-3)Gal(b1-3)GlcNAc
Summary of the method: as §1

[31] = biological target: Neu5Ac(a2-3)Gal(b1-3)GlcNAc(b1-6)GalNAc
Summary of the method: as §1

Neu5Ac(a2-6)Gal = biological target: Neu5Ac(a2-6)Gal
Summary of the method: as §1

Neu5Ac(a2-6)Gal(b1-4)Glc = biological target: Neu5Ac(a2-6)Gal(b1-4)Glc
Summary of the method: as §1

[32] = biological target: Neu5Ac(a2-6)Gal(b1-4)GlcNAc
Summary of the method: as §1

[33] = biological target: Neu5Ac(a2-6)Gal(b1-4)GlcNAc(b1-2)Man(a1-6)[Gal(b1-4)GlcNAc(b1-2)Man(a1-3)]Man(b1-4)GlcNAc(b1-4)GlcNAc
Summary of the method: as §1

[34] = biological target: Neu5Ac(a2-6)Gal(b1-4)GlcNAc(b1-3)Gal(b1-4)GlcNAc(b1-3)Gal(b1-4)GlcNAc
Summary of the method: as §1

[35] = biological target: Neu5Ac(a2-6)Gal(b1-4)GlcNAc(b1-6)[Gal(b1-3)]GalNAc
Summary of the method: as §1

Neu5Ac(a2-8)Neu5Ac = biological target: Neu5Ac(a2-8)Neu5Ac
Summary of the method: as §1

[36] = biological target: Neu5Ac(a2-8)Neu5Ac(a2-3)Gal(b1-4)GlcNAc
Summary of the method: as §1

[37] = biological target: Neu5Ac(a2-8)Neu5Ac(a2-8)Neu5Ac(a2-8)Neu5Ac(a2-3)[GalNAc(b1-4)]Gal(b1-4)Glc
Summary of the method: as §1

[38] = biological target: Neu5Gc(a2-3)Gal(b1-4)GlcNAc(b1-3)Gal(b1-4)GlcNAc(b1-2)Man(a1-3)[Neu5Gc(a2-3)Gal(b1-4)GlcNAc(b1-3)Gal(b1-4)GlcNAc(b1-2)Man(a1-6)]Man(b1-4)GlcNAc(b1-4)GlcNAc
Summary of the method: as §1

[39] = biological target: Neu5Gc(a2-8)Neu5Gc(a2-3)Gal(b1-4)GlcNAc
Summary of the method: as §1

B1: BDCA-2 (Homo sapiens), Q8WTT0 (protein)
chain: MVPEEEPQDREKGLWWFQLKVWSMAVVSILLLSVCFTVSSVVPHNFMYSKTVKRLSKLREYQQYHPSLTCVMEGKDIEDWSCCPTPWTSFQSSCYFISTGMQSWTKSQKNCSVMGADLVVINTREEQDFIIQNLKRNSSYFLGLSDPGGRRHWQWVDQTPYNENVTFWHSGEPNNLDERCAIINFRSSEEWGWNDIHCHVPQKSICKMKKIYI
[1]
  glycan array binding signal (z-score): -0.085
[2]
  glycan array binding signal (z-score): -0.163
[3]
  glycan array binding signal (z-score): -0.038
Fuc(a1-2)[Gal(a1-3)]Gal
  glycan array binding signal (z-score): -0.099
[4]
  glycan array binding signal (z-score): -0.11
[5]
  glycan array binding signal (z-score): -0.224
Gal(a1-3)Gal
  glycan array binding signal (z-score): -0.284
[6]
  glycan array binding signal (z-score): 8.11
[7]
  glycan array binding signal (z-score): 7.94
[8]
  glycan array binding signal (z-score): -0.16
[9]
  glycan array binding signal (z-score): -0.163
[10]
  glycan array binding signal (z-score): -0.188
[11]
  glycan array binding signal (z-score): 5.76
[12]
  glycan array binding signal (z-score): 8.18
[13]
  glycan array binding signal (z-score): 3.64
[14]
  glycan array binding signal (z-score): 3.96
[15]
  glycan array binding signal (z-score): 6.87
[16]
  glycan array binding signal (z-score): 3.54
[17]
  glycan array binding signal (z-score): -0.146
[18]
  glycan array binding signal (z-score): 6.95
[19]
  glycan array binding signal (z-score): 8.21
[20]
  glycan array binding signal (z-score): -0.237
Gal6S(b1-4)GlcNAc6S
  glycan array binding signal (z-score): -0.168
GalNAc(a1-3)GalNAc
  glycan array binding signal (z-score): -0.119
[21]
  glycan array binding signal (z-score): -0.114
GalNAc(b1-6)GalNAc
  glycan array binding signal (z-score): -0.153
GlcA(b1-3)GlcNAc
  glycan array binding signal (z-score): -0.153
[22]
  glycan array binding signal (z-score): -0.151
GlcNAc(b1-3)Gal(b1-4)Glc
  glycan array binding signal (z-score): 0.173
[23]
  glycan array binding signal (z-score): -0.167
[24]
  glycan array binding signal (z-score): -0.228
[25]
  glycan array binding signal (z-score): -0.087
[26]
  glycan array binding signal (z-score): -0.163
[27]
  glycan array binding signal (z-score): -0.184
[28]
  glycan array binding signal (z-score): -0.173
[29]
  glycan array binding signal (z-score): -0.169
[30]
  glycan array binding signal (z-score): -0.196
[31]
  glycan array binding signal (z-score): -0.169
Neu5Ac(a2-6)Gal
  glycan array binding signal (z-score): -0.173
Neu5Ac(a2-6)Gal(b1-4)Glc
  glycan array binding signal (z-score): -0.252
[32]
  glycan array binding signal (z-score): -0.282
[33]
  glycan array binding signal (z-score): 11.8
[34]
  glycan array binding signal (z-score): -0.186
[35]
  glycan array binding signal (z-score): -0.164
Neu5Ac(a2-8)Neu5Ac
  glycan array binding signal (z-score): -0.243
[36]
  glycan array binding signal (z-score): -0.192
[37]
  glycan array binding signal (z-score): -0.318
[38]
  glycan array binding signal (z-score): -0.153
[39]
  glycan array binding signal (z-score): -0.189
